Results on 15 compounds are retold here after PubChem BioAssay (NCI).

Common to all, as to test: NCI-60 one-dose screen, 48 h (100 = growth as untreated, 0 = no growth, -100 = all killed)
Holding throughout (conditions): 10 µM unless noted

The subject of test [1] is T-47D breast.
Test [2] relates to BT-549 breast.
For test [3], the system named is MDA-MB-435 melanoma.
In test [4] the test system is SW-620 colon.
Test [5] relates to MCF7 breast.
For test [6], the system named is HCT-116 colon.
Test [7] concerns HCC-2998 colon.
Test [8] relates to KM12 colon.

Each structure is given as a SMILES string. The panel holds about 83,000 compounds, 20% with a hit somewhere; the sample as a whole holds those more often.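 Note: values are percent growth. 100 is the growth of untreated cells, values between 100 and 0 indicate rising inhibition; between -100 and 0 indicates cell death.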 Values without a mark were called inactive. Activity calls are given as the source filed them. Rule for the calls: active = growth percent below 10; inactive = the rest.

With `CC(C)c1ccc2occ(C=C3C(=O)NC(=O)NC3=O)c(=O)c2c1`, the growth is 83.5% in test [1]; 92.4% in test [2]; 105% in test [3]; 91.6% in test [4]; 80.8% in test [5]; 76.5% in test [6]. Moreover, the growth in test [7] was 93.7%; in test [8], 117%.

Consider `COc1ccc(/C=N\NC(=O)CN2CCN(c3cc4c(cc3F)c(=O)c(C(=O)N/N=C/c3ccc(OC)c(OC)c3)cn4C3CC3)CC2)cc1OC`, for which the growth in test [1] is 3.79% (active); in test [2] it was -11.1% (active); in test [3], -49.7% (active); in test [4], 4.64% (active); in test [5] it was -4.9% (active); in test [6], 13.3%. Further, the growth was -10.8% (active) in test [7] and 7.04% (active) in test [8].

As for `c1ccc(-c2nc(N3CCNCC3)c3nc(-c4ccccc4)oc3n2)cc1`, the growth in test [1] is -56.6% (active); in test [2], 97.5%; in test [3], -93.7% (active); in test [4] it was -78.8% (active); in test [5], -69.2% (active); in test [6] it was -89.4% (active). In addition, the growth in test [7] was -90.3% (active); in test [8], -86.1% (active).

As for `O=C(C1=Cc2cc3ccccc3n2Cc2cnnn21)c1ccccc1`, the growth in test [1] was 28.8%; in test [2], 37.5%; in test [3], -7.53% (active); in test [4], 28.5%; in test [5], 35.2%; in test [6] it was 26.7%. Moreover, the growth in test [7] is 71.7%; in test [8], 33.8%.

On to `CCOC(=O)c1c(/N=C2\SC(=O)/C(=C\C(=O)OC)N2NC)sc2c1CCN(C(=O)OCC)C2`, for which the growth in test [1] was 93.4%; in test [2] it was 91.7%; in test [3], 101%; in test [4] it was 105%; in test [5] it was 98.7%; in test [6], 95%. Further, the growth was 92.5% in test [7] and 99.1% in test [8].

Turning to `COc1ccc(C2C=C(c3ccc(N)cc3)N=C3SC=CN32)cc1OC` (stereo not given), the growth was 102% in test [1]; 108% in test [2]; 106% in test [3]; 112% in test [4]; 98.6% in test [5]; 107% in test [6]. In addition, the growth in test [8] was 99.5%.

`Cc1ccc(S(=O)(=O)NC(=O)n2cc(-c3ccncc3)c(-c3ccc(Cl)c(O)c3)n2)cc1`: the growth in test [1] was 108%; in test [2], 106%; in test [3] it was 82.2%; in test [4], 131%; in test [5] it was 124%; in test [6], 96%. For the same compound, the growth in test [8] is 118%.

Regarding `COc1ccc(NC(=O)c2cc(OC)c(OC)c(OC)c2)cc1O`, the growth in test [1] was 42.5%; in test [2], 45.5%; in test [3], -15.1% (active); in test [4], 28.1%; in test [5] it was 24%; in test [6], 33.4%. Also, the growth in test [8] is 22.9%.

For `Cc1ccc(S(=O)(=O)NCCNc2nccc(-c3c(-c4ccc(O)cc4)nc4sccn34)n2)cc1`, the growth is 85% in test [1]; 106% in test [2]; 86.4% in test [3]; 126% in test [4]; 93.7% in test [5]; 100% in test [6]. Besides, the growth in test [8] is 100%.

Regarding `c1ccc(Nc2nc(Nc3ccccc3)nc(Nc3ccccc3)n2)cc1`, the growth was 71.9% in test [1]; 114% in test [2]; 89.7% in test [3]; 88.9% in test [4]; 65% in test [5]; 82% in test [6]. In addition, the growth in test [7] was 85.6%; in test [8], 84.4%.

Take `COc1ccc(-c2cc3c(OC)c(OC)c(OC)cc3oc2=O)cc1`: the growth in test [1] was 42.2%; in test [2], 57.5%; in test [3], -17.1% (active); in test [4], 25.1%; in test [5], 26.2%; in test [6], 21.7%. Besides, in test [8], the growth was 21.9%.

On to `Nc1ncnc2c1c(-c1ccc(Oc3ccccc3)cc1)nn2C[C@@H]1SSC[C@@H]1O`, for which the growth in test [1] was -30.9% (active); in test [2], 83%; in test [3] it was -90.9% (active); in test [4], 25.4%; in test [5], -4.42% (active); in test [6], 7.61% (active). The values for the growth in test [7] and in test [8] were 56.5% and 37.2%, respectively.

On to `Cc1cc(N/N=C/c2nc(-c3ccc(Br)cc3)oc2C)c2cc(Br)ccc2n1`, for which the growth was 89.8% in test [1]; 93.1% in test [2]; -11.2% (active) in test [3]; -46.5% (active) in test [4]; -78.7% (active) in test [5]; 16.1% in test [6]. Besides, the growth was 94.7% in test [7] and 60.2% in test [8].

As for `CN(C)CC(C(=O)c1ccccc1)c1ccccc1` (stereo not given), the growth in test [1] is 66.6%; in test [2], 23.3%; in test [3], 23.1%; in test [4], -61.9% (active); in test [5] it was 10.5%; in test [6] it was -94.7% (active). Moreover, the growth in test [7] was 74.9%; in test [8], 10.8%.

As to `N/C(=N\C(N)=N\c1nc2ccccc2s1)c1cccc(Br)c1`, the growth in test [1] was 52.1%; in test [2] it was 79.1%; in test [3] it was 93.8%; in test [4], 102%; in test [5], 77.4%; in test [6], 61.2%. For the same compound, the values for the growth in test [7] and in test [8] were 108% and 66.5%, respectively.
